CtBP-E1A blk: inhibitors of CtBP/E1A interaction; hit rate 0.49% among 340,000; AlphaScreen GST-E1A/His-CtBP binding, 1536-well; hits give low values; activity change, % (test concentration not listed); in the data active = activity change below about -65%; inconclusive = mostly about -30% to -63%
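AlphaScreen with 125 nM GST-E1A and 125 nM His-CtBP (5X stocks) in Tris pH 8.0, 300 mM NaCl, BSA, Tween 20, TCEP. Compounds preincubated 2 h at 37 deg C, then glutathione donor/nickel acceptor beads added for 1 h at 37 deg C in dark.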
Six1-Eya2 blk: blocks human Six1 binding to Eya2 | AlphaScreen GST-Six1/His-Eya2 binding, biochemical; hits give low values | hit rate 0.56% among 360,000 | activity change, % (concentration not given with the values); in the data active = activity change below about -65%; inconclusive = mostly about -30% to -63%
Target sequence (O00167 whole entry, looked up): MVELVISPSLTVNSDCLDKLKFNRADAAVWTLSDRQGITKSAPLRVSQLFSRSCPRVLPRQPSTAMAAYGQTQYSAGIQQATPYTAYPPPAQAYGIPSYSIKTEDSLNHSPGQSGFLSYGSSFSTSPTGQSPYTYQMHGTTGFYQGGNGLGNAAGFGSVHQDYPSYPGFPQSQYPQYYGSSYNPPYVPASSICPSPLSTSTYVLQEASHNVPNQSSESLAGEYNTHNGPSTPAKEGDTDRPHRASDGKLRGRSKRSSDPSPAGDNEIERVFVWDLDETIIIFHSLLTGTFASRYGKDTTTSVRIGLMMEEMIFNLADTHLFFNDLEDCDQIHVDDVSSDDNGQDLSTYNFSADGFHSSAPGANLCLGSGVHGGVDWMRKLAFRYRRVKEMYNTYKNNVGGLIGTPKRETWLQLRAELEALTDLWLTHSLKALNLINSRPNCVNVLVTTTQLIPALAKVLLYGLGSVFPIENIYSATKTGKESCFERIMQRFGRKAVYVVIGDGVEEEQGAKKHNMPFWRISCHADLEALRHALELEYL
Target sequence (Q15475 whole entry, looked up): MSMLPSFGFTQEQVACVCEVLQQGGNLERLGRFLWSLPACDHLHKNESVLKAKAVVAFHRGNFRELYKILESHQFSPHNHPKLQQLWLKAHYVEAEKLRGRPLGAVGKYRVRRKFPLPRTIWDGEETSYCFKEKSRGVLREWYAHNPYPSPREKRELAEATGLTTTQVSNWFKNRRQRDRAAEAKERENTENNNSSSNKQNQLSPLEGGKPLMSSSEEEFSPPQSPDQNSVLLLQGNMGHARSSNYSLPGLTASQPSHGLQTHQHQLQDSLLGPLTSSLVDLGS
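Homogeneous AlphaScreen proximity assay pairing GST-Six1 with His-tagged Eya2 (added as 5X mix: 250 nM and 500 nM) in 50 mM Tris pH 8.0, 300 mM NaCl, 1 mM TCEP. Glutathione donor and nickel acceptor beads; 1 h, 37 °C, dark.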
CBFb-RUNX1 inh: CBF-beta/RUNX1 interaction disruption. Q01196+Q13951. AlphaScreen CBFb-His/RUNX1-biotin binding, biochemical. Potency, µM (top dose mostly 59.8 µM), hits mostly inhibitors. 230,000 tested, under 10 active. AID 1477
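CBFb-His/RUNX1-biotin, 30 nM each, preincubated 20 min RT; compound 15 min RT; Ni + streptavidin beads 50 ng each, 90 min RT; AlphaScreen read.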
RORgamma inh: inhibitors of mouse ROR gamma transcriptional activity; AID 2551; P51450; Potency, µM (top dose mostly 53.6 µM), hits mostly inhibitors; Drosophila S2 Gal4-RORgamma UAS-luciferase reporter, 20 h; hit rate 5.4% among 310,000; note: nearly all actives have a fitted effect of over 60% in size
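Read-out: Photinus luciferase luminescence; inhibitors lower reporter signal. Insect Schneider cells with Gal4-ROR gamma fusion under metallothionein promoter, UAS reporter; 700 uM final copper sulfate induction, 20 hr, ambient temperature.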
VP16 counter: Gal4-VP16 reporter inhibition counter-screen | Drosophila S2 Gal4-VP16 UAS-luciferase, luminescence, 20 h | Potency, µM (top dose mostly 53.6 µM), actives largely listed as inhibitors | hit rate 3.5% among 310,000 | AID 2546;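 note: Gal4-VP16 expression switched on by copper sulfate through the metallothionein promoter; nearly all actives have a fitted effect of over 50% in size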
MBNL1 CUG block: inhibitors of human MBNL1 binding to CUG repeat RNA. Potency, µM (series often up to 57.5 µM), usual class: inhibitors. TR-FRET MBNL1-His/biotin-(CUG)12 binding, 665/545 ratio. hit rate 0.036% among 280,000; active = well fitted inhibition curve with a large enough effect in the signal ratio, with a control signal flat, not every such curve was filed as active; inconclusive = small, poorly fitted or top-dose-only effect, or effect the other way, or a change in a side signal; inactive = no such curve, though single readings can be large or run the other way; the % refers to the signal ratio
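Inhibition of protein-RNA binding appears as loss of TR-FRET between terbium anti-His antibody on MBNL1-His and streptavidin-XL665 on biotin-(CUG)12. Activity is normalized to buffer-only and uninhibited-complex controls.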
Hits are given with their value; i = inactive; ? = inconclusive; nt = no result shown; [ ] = remark or other dose. Most compounds without a hit are left out; they make up all but 5.5% or so of the library. Unless noted, calls come from the whole dose curve; as a rule, active = well fitted curve in the direction sought with a large enough effect; inconclusive = small, poorly fitted or top-dose-only effect, or another doubt; inactive = no such curve, though single readings can be large; an effect the other way counts as inactive or inconclusive.

SMILES	CtBP-E1A blk	Six1-Eya2 blk	CBFb-RUNX1 inh	RORgamma inh	VP16 counter	MBNL1 CUG block
CCN(CCO)C(=O)c1ccc2nc(Cc3cccc(Cl)c3)oc2c1	i	i	nt	i	i	i
COc1cccc(CNC(=O)C2CCN(S(=O)(=O)c3ccc4c(c3)CC(C)N4C(C)=O)CC2)c1 (configuration not stated)	i	i	nt	i	i	i
Oc1c(N=NC(=S)Nc2ccccc2F)c2ccccc2n1Cc1ccc(Cl)cc1	nt	i	?	4µM	i	i
COC(=O)[C@@]1(Cc2ccc(OC)cc2)[C@@H]2C(=CC(=O)[C@H]2CC(=O)C(=O)N2CCCC2)CN1C(=O)c1ccccc1	i	i	i[2.36 µM]	?	4µM	i
S=c1[nH]cc(-c2ccccc2)n1-c1ccccc1	i	i	i	3.5µM	4µM	i
CC(C)C(=O)Nc1nc2cc3c(cc2s1)OCO3	i	i	i	i	?	?
CC1(C)CC(=O)C2=C(C1)NC(Nc1nc3ccccc3o1)=NC2c1ccccn1 (configuration not stated)	i	i	i	3.5µM	1.1µM	i
C/C(=N\NC(=O)c1cc2ccccc2cc1O)c1cc2ccccc2o1	i	i	i	10µM	?	nt
COc1ccc(CCNc2ncnc3sccc23)cc1OC	i	i	i	?	0.63µM	i
COc1ccc2oc(=O)c(C(=O)Nc3cccc(C)c3)cc2c1	i	i	i	2.2µM	?	i
Cc1cc(C)c2c(NC(=S)NC(=O)c3ccccc3)nn(C)c2n1	i	i	i	1.41µM	5.01µM	i
COc1ccc(OCCn2c(NC(=O)c3ccco3)nc3ccccc32)cc1	i	i	i	2.2µM	2.8µM	i
COCCNc1nnc(Cc2ccc(OC)c(OC)c2)c(=O)[nH]1	i	i	nt	i	i	i
NC(=S)NNC(=O)Nc1cccc(Cl)c1	i	i	i	i	i	i
O=C(CNc1cccc([N+](=O)[O-])c1)NC(=O)NC1CCCCC1	i	i	nt	nt	nt	nt
COc1ccc2nc(C)cc(Sc3nc4ccccc4s3)c2c1	i	i	i	14.1µM	?	i
O=C(CCc1ccccc1)NC(=S)Nc1cccc(C(=O)O)c1	i	i	nt	i	i	i
CCOc1cc(/C=N/n2c(COc3ccccc3)n[nH]c2=S)ccc1O	nt	i	nt	5.01µM	?	i
COc1ccccc1-c1cnc(C(O)c2ccc(Cl)c(Cl)c2)[nH]1 (configuration not stated)	i	i	nt	nt	nt	nt
CC(C)c1cc(C(=O)NNC(=S)NC2CCCCC2)cs1	i	i	nt	?	?	i
CC(C)CN1C(=O)CSCC1(C)C(=O)NCc1ccccc1 (configuration not stated)	i	i	nt	nt	nt	nt
Clc1ccc(/C=N/Nc2nnc(Cl)c3ccccc23)cc1	i	i	i	?	i	?
COc1ccc(C2=Nn3c(nnc3-c3ccccc3OC)SC2)c(OC)c1	nt	nt	i	?	?	nt
Cc1ccc(S(=O)(=O)/N=C2\C=C(Nc3cccc(C(=O)O)c3)C(=O)c3ccccc32)c(C)c1	-81.9	?	nt	?	?	?
CCCCn1c(SCC(N)=O)nc2ccc(N3CCOCC3)cc2c1=O	i	i	i	1.6µM	10µM	i
SMILES	CtBP-E1A blk	Six1-Eya2 blk	CBFb-RUNX1 inh	RORgamma inh	VP16 counter	MBNL1 CUG block
O=C(CSc1ccc(Cl)cc1)NNC(=O)c1ccncc1	i	i	nt	nt	nt	nt
O=C(N/N=C/c1ccc(C(F)(F)F)cc1)c1ccc(O)cc1	i	i	i	1.78µM	4.47µM	i
Cc1cccc(-n2c(-c3ccc(Br)o3)n[nH]c2=S)c1	i	i	nt	nt	nt	nt
COC(=O)c1cc(Sc2cccc(Cl)c2Cl)ccn1	nt	i	i	?	11.2µM	i
Cc1cc(NC(=O)CCCN2C(=O)/C(=C\c3cccs3)SC2=S)no1	i	i	i	i	12.6µM	i
CCCOc1ccc(-c2nnc(-c3ccco3)o2)cc1	i	i	i	4.5µM	?	i
COCCCNC(=S)Nc1cc2oc3ccccc3c2cc1OC	?	i	nt	5.6µM	7.1µM	i
CCCCN(C(=O)Cc1ccc2c(c1)OCCO2)c1c(N)n(CC(C)C)c(=O)[nH]c1=O	i	i	nt	nt	nt	nt
CCc1nc2ccc(C(=O)Nc3ccc(OC)c(OC)c3)cn2c1N(C)Cc1nccs1	i	i	nt	nt	nt	nt
COCCNC(=S)N=Nc1c(O)[nH]c2c(C)cc(C)cc12	i	i	i	2.2µM	7.9µM	i
Nc1nc2ccccc2n1/N=C/c1ccc2c(c1)OCO2	i	i	i	10µM	?	i
Cc1ccnc(Nc2nc(-c3ccc(O)cc3)cs2)c1	i	i	nt	3.2µM	4µM	i
CCCN(CCC)S(=O)(=O)c1ccc(C(=O)Nc2nnc(-c3cccc(OC)c3)o2)cc1	i	i	i	0.4µM	0.63µM	i
CSc1ccccc1-c1cnc(NC(C)=O)cn1	i	i	nt	nt	nt	nt
CN1CCN(C2=C(NS(=O)(=O)c3cccs3)C(=O)c3ccccc3C2=O)CC1	i	i	i	i	i	?
NS(=O)(=O)c1ccc(-c2ccc(/C=N/Nc3ccc(C(=O)O)cc3)o2)cc1	i	i	i	10µM	i	?
O=C(COc1cccc2cccnc12)Nc1nccs1	i	i	i	?	18µM	i
COc1ccc(-n2c(-c3ccc(C)cc3)n[nH]c2=S)cc1	i	i	i	1.4µM	3.2µM	nt
CC(C)(C)[C@]1(O)CCN2CC3c4ccccc4CCc4cccc(c43)[C@@H]2C1 (some centres not stated)	nt	nt	i	i	i	nt
COc1cc(/C(C)=N\NC(N)=S)cc(OC)c1OC	i	i	i	5.6µM	?	i
Cc1cccc(NCc2ccc(O)c3ncccc23)c1C	-89	-74	nt	7.9µM	?	i
C=C1C(=O)O[C@@]23[C@H]1CC[C@@H](C)[C@@H]2CC[C@@]1(C)O[C@@H]31	i	i	nt	nt	nt	nt
CCOc1ccc(C(=O)C(C)OC(=O)Cn2c(C)csc2=O)cc1 (configuration not stated)	i	i	nt	nt	nt	nt
Cc1nc2ncccn2c1-c1csc(Nc2ccccc2)n1	i	-80	i	i	?	?
Cc1ccc(NC(=S)N(CCN(C)C)C(C)c2ccco2)cc1C (configuration not stated)	i	i	i	i	?	nt
O=Cc1cc(N=Nc2cccc(C(=O)O)c2)ccc1O	i	i	?	i	i	?

Compound activity: PubChem BioAssay, National Center for Advancing Translational Sciences (NCATS)
